BoNT A protease: inhibitors of Botulinum neurotoxin A light chain protease; actives 0.17% (n = 360,000); multiplex microsphere protease substrate cleavage, flow cytometry; AID 588499; inhibition, % at 10 µM; further: plate controls were buffer without enzyme for full effect and enzyme alone for no effect
BoNT-F LC inh: inhibitors of Botulinum neurotoxin F light chain protease | Multiplex microsphere protease cleavage assay, flow cytometry | inhibition, % at 10 µM | actives 0.22% (n = 360,000); in the data active means inhibition above about 35%, passing the limit was not always enough; inconclusive means no clear call, values can overlap the other calls; further: plate controls were buffer without enzyme for full effect and enzyme alone for no effect
Anthrax LF prot: inhibitors of Bacillus anthracis lethal factor protease | P15917 | multiplex microsphere protease cleavage assay, LF | inhibition, % at 10 µM | actives 0.12% (n = 360,000); further: plate controls were buffer without enzyme for full effect and enzyme alone for no effect
Target sequence (P15917 whole entry, looked up): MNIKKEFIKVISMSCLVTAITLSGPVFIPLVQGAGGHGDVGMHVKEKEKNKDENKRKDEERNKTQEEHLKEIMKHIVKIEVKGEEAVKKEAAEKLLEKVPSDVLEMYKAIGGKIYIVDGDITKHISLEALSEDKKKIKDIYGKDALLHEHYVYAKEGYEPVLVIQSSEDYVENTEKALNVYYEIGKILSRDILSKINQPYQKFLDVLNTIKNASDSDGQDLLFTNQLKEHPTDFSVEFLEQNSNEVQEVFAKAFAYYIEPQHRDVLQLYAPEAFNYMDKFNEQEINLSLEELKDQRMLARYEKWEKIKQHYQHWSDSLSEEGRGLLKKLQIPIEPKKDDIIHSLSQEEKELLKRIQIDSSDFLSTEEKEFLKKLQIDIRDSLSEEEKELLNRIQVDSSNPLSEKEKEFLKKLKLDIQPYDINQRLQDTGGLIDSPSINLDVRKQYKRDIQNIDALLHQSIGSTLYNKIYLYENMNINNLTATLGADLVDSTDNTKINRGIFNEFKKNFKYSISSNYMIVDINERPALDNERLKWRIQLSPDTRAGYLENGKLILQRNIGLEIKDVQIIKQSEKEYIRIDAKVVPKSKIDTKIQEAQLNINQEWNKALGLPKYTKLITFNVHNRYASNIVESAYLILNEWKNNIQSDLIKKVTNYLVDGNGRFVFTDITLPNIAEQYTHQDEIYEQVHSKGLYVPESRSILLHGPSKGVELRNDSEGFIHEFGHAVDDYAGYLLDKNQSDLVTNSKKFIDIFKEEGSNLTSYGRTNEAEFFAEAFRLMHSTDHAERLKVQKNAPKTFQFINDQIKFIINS
Autofluor counter: flagged as autofluorescent in microsphere protease counterscreen | fluorescence intensity (test concentration not listed) | compound autofluorescence counterscreen, microsphere flow cytometry; stronger effect = higher value | actives 3.1% (n = 360,000); in the data active means fluorescence intensity above about 16000; inconclusive means no clear call, values can overlap the other calls
Numbers without * were called inactive; ? = inconclusive. The list is not random: actives were taken first. Their share in the collection is about 3.5%. Unless noted, no stated cut-off is given here; in the data, active means inhibition above about 30%; inconclusive means no clear call, values can overlap the other calls; inactive means below that.

SMILES	BoNT A protease	BoNT-F LC inh	Anthrax LF prot	Autofluor counter
O=C(Nc1ccc(N2CCOCC2)cc1)c1cccc(S(=O)(=O)N2CCCC2)c1	-7	-8	-4	25105*
COc1ccc(C(=O)N/C(=C\c2ccc3c(c2)OCO3)C(=O)NCCc2nc3ccccc3[nH]2)cc1	0	-8	0	2460
CCCc1cc(C(=O)NNC(=S)NCC)c2ccccc2n1	0	1	0	1976
CCOC(=O)Cn1c(-c2ccc(Cl)nc2)nc2ccccc21	-1	-1	2	22764*
CC(C)Cc1ccc(-c2cc(=O)[nH][nH]2)cc1	0	2	-4	4511
CCCNc1cc(C)oc(=O)c1C(=O)CC	0	0	0	2173
Cc1ccc([C@H]2C[C@@H](O)[C@H](n3cc(-c4ccc(F)cc4)nn3)CN2Cc2cccs2)cc1	0	-3	-3	3932
Cc1ccccc1N1C(=O)[C@@H]2Cc3ccccc3CN2C1=O	?	6	-6	19296*
Cc1ccc2[nH]c(=O)c(-c3nc4ccccn4c3NCc3ccco3)cc2c1	0	-4	-1	16211*
O=C(O)C1CCN(C(=O)CSc2nc3ccccc3s2)CC1	0	-1	-6	3535
COc1cc(CN(C2CCCCC2)S(=O)(=O)c2ccc(S(=O)(=O)N(C)C3CCCCC3)cc2)cc(OC)c1OC	0	-3	0	2434
NNc1nc(-c2ccccc2)cc(-c2ccccc2O)n1	?	-3	-4	22292*
O=[N+]([O-])c1nn(-c2ccc(Cl)cc2)n(O)c1=NCc1cccnc1	0	-13	-3	2547
COc1cccc(CN2CCC(C(=O)N3CCN(c4ccccc4F)CC3)CC2)c1	0	6	0	2414
CSCC[C@H](NC(=O)OC(C)(C)C)C(=O)N1CCC(C(=O)NCC(=O)Nc2ccc(C)cc2)CC1	2	0	4	3711
Cc1cccc(NC(=O)Cn2c(C)c(C#N)c3ccccc32)c1C	2	8	6	2959
CCN(C(=O)c1cc2ccccc2oc1=O)c1cccc(C)c1	-1	-2	-2	20635*
CC(=O)Oc1ccc2cc(-c3nc4ccccc4n3C)c(=O)oc2c1	1	7	0	5799
Cc1cc(C)nc(N2CCC(C(=O)Nc3cccc(C(F)(F)F)c3)CC2)n1	-1	-1	0	17064*
Cc1[nH]c2nc3ccccc3n2c(=O)c1CCC(C)C	0	-16	-2	3559
CC(C)C(=O)Nc1ccc2c(c1)nc1n2CCSC1	1	7	-1	16136*
Cc1ccc(C(=O)NC(=S)N2CC(C)OC(C)C2)cc1[N+](=O)[O-] (stereo not drawn)	-1	-1	-2	23557*
CCN(CCO)c1cc(Cl)nc(SC)n1	-4	-7	-2	24730*
CCCSc1nc2sc3c(c2c(=O)[nH]1)CCN(Cc1ccccc1)C3	32*	?	24	8728
CCOC(=O)c1[nH]c(C)c(C(=O)OCC(=O)NC(=O)NC(C)(C)C)c1C	1	4	-2	20160*
SMILES	BoNT A protease	BoNT-F LC inh	Anthrax LF prot	Autofluor counter
CC1CCN(c2cc(C#N)c(C#N)cc2[N+](=O)[O-])CC1	-1	-3	0	23005*
COc1ccc(N2CCN(CC(=O)Nc3c(C)cc(C)cc3C)CC2)cc1	-2	-2	3	17139*
CC(=O)Nc1nonc1NC(=O)CSc1ccccn1	0	-6	-3	?
CCc1ccc2c(c1)[C@]1(C(=O)N2)[C@@H]2C(=O)N(Cc3ccccc3)C(=O)[C@@H]2[C@@H]2CCCN21	2	4	-2	21738*
CCc1nc(N2CCOCC2)c(C#N)c2c1COC(C)(C)C2	0	2	1	3189
CC1(CCc2ccccc2)NC(=O)N(CC(=O)Nc2c(F)cccc2F)C1=O (stereo not drawn)	-3	?	-1	5959
C[C@@H]1CN([C@H](C)CO)C(=O)c2cc(NC(=O)c3ccncc3)ccc2O[C@@H]1CN(C)C(=O)Nc1ccccc1	1	-1	6	2690
COC(=O)N1CCCCC1c1cc(C(=O)NCc2ccccc2)no1 (stereo not drawn)	0	1	-6	4179
Cc1cc(NC(=O)c2noc3c2CCCCC3)no1	-1	-7	-2	9941
COc1ccc(NC(=O)N(C)C[C@@H]2OCc3cnnn3CCCC(=O)N([C@@H](C)CO)C[C@H]2C)cc1	0	4	1	3715
Cc1ccc(NC(=O)c2ccccc2N(C)S(C)(=O)=O)cc1C	1	-3	-2	23559*
C#CCN1C(=O)C(O)(CC(=O)c2cccc(OC)c2)c2ccccc21 (stereo not drawn)	0	-11	0	3708
Cc1c(C(=O)N(CCC#N)c2ccccc2)sc2nc3n(c(=O)c12)CCCC3	-2	6	-1	6155
O=C1Nc2ccccc2N(O)N1c1ccc(Cl)cc1	0	-5	-2	2426
COc1cc(-c2noc(-c3cccc(Cl)c3)n2)cc(OC)c1OC	1	2	-2	22311*
COc1ccc(COC(=O)CN2C(=O)NC3(CCCC3)C2=O)cc1F	0	6	1	?
Cc1ccc(C)c(Cn2nnc3c(=O)[nH]c(C(=O)NCc4ccco4)nc32)c1	2	1	-9	22656*
CCOC(=O)C1=C(C)NC(=O)NC1c1ccc(Cl)cc1Cl (stereo not drawn)	3	2	-8	20836*
O=C(CC1C(=O)NCCN1C(=S)Nc1ccccc1)Nc1ccc2c(c1)OCCO2 (stereo not drawn)	-3	-5	-2	24623*
CCOC(=O)CSc1nc2c(sc(=S)n2Cc2ccco2)c(=O)n1-c1ccc(F)cc1	?	-5	-5	16594*
CCOc1ccc(Nc2nc(NCCN3CCOCC3)nc(OC)n2)cc1	?	0	-3	22883*
O=C(Nc1ccc(N2CCN(C(=O)c3ccc(Cl)cc3)CC2)cc1)c1cc2ccccc2o1	-2	-4	0	21324*
CC(C)(C)C(=O)NC1(C(F)(F)F)N=C2SCCN2C1=O (stereo not drawn)	0	-9	3	3282
COc1ccc(C(=O)NCC(=O)OCC(=O)N2CC(C)CC(C)C2)cc1 (stereo not drawn)	-20	-389	3	17297*
CCOC(=O)N1CCN(C(=O)C2CCC(=O)N(CCCc3ccccc3)C2)CC1 (stereo not drawn)	1	0	1	5998
SMILES	BoNT A protease	BoNT-F LC inh	Anthrax LF prot	Autofluor counter
CC(C)n1cnc2cc(NCc3ccccn3)ccc21	-2	-7	-4	20604*
O=C(COc1ccc(S(=O)(=O)N2CCCC2)cc1Cl)NC1CC1	-2	0	-3	24369*
CCCCN(C(=O)C(C)Oc1ccc(Br)cc1)c1c(N)n(CC(C)C)c(=O)[nH]c1=O (stereo not drawn)	1	3	-5	2941
CCOC(=O)C1CCCN(C(=S)Nc2ccc(C)cc2C)C1 (stereo not drawn)	0	-2	-1	16244*
Cc1ccc(NC(=O)COc2ccc(Br)cn2)cc1	-1	-5	-10	5182
CCCC(=O)C1=C(O)C(C(=O)OC)C(C)(C)CC1=Nc1ccc(N)cc1 (stereo not drawn)	4	9	0	21083*

Screening results (PubChem BioAssay)
